Compounds without any hit were thinned out: in the full panel of roughly 79,000, 15% have a hit. Calls of active or inactive are those of the source. Cut-off read from the data, not from the text of the source: active = growth inhibition above about 70%; inactive = the rest.
Assay: NCI Yeast Anticancer Drug Screen. Data for the mlh1 rad18 strain (AID 175)
Details: S. cerevisiae mlh1 rad18 strain growth inhibition; at 50.0 µM; stronger effect = higher value
How it was run: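 In this whole-cell yeast screen, a strain with altered DNA damage repair is challenged with compound, and its growth is measured against matched vehicle-treated controls.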

Row | SMILES | growth inhibition
1 | CCCCCCCCCCC(=O)O | 15.2% (inactive)
2 | O=S=NN(CC(Cl)c1ccccc1)CC(Cl)c1ccccc1 (centres undefined) | 7.7% (inactive)
3 | CCOP(=O)(OCC)C(O)C(C)C (centres undefined) | 0.35% (inactive)
4 | CCOP(=O)(O)C1CCCC(C)[N-]1.CCOP(=O)(O)C1CCCC(C)[N-]1.CCOP(=O)(O)C1CCCC(C)[N-]1.[Ti+3] (centres undefined) | 2.6% (inactive)
5 | [C-]#[O+].[C-]#[O+].[C-]#[O+].[C-]#[O+].[C-]#[O+].[CH3][Sn]([Cl])[c]1ccccc1.[Mn] | 92.5% (active)
6 | O=C1NC2C(=CC(O)C(O)C2O)c2cc3c(cc21)OCO3 (centres undefined) | 37.2% (inactive)
7 | Cc1ccc2c(c1)N(CCCl)c1c(ccc3ccccc13)S2 | -6.6% (inactive)
8 | O=C(COc1ccc(Cl)cc1)Nc1ccc(Cl)cc1C(=O)c1ccccc1 | -18.4% (inactive)
9 | NC(N)=Nc1nn[nH]n1 | -5.6% (inactive)
10 | NNC(=O)Nc1ccc([N+](=O)[O-])cc1[N+](=O)[O-] | 20.5% (inactive)
11 | Brc1ccc(Oc2ccc(Br)cc2Br)c(Br)c1 | 32.4% (inactive)
12 | NS(=O)(=O)CC1CC[CH-]CC1.[Cl-].[Cl-].[Cl-].[Cl-].[Cl-].[Sb+5].c1ccncc1 | 18.1% (inactive)
13 | Nc1nc(N)c(N)c(N)n1 | 34.2% (inactive)
14 | [Cl][Hg][c]1cccs1 | 99.6% (active)
15 | CCOP(=O)(NC(C)(C)C)OCC | -12.8% (inactive)
16 | [CH3][Sb]([CH3])([CH3])([I])[I] | 1.25% (inactive)
17 | CCOC(OCC)c1ccc(C(F)(F)F)cc1.[C-]#[O+].[C-]#[O+].[C-]#[O+].[Cr] | 26.2% (inactive)
18 | OCCSCSCCO | 0.8% (inactive)
19 | Cc1cccc(C)c1NC(N)=S | 3.25% (inactive)
20 | COC1CCC2NCCNC2C1 (centres undefined) | 2.5% (inactive)

Row | SMILES | growth inhibition
21 | C[C@H](CCC1SC1(C)C)C1CCC2(C)C3=C(CC[C@]12C)[C@@]1(C)CC[C@H](O)C(C)(C)C1CC3 (some centres undefined) | 1.9% (inactive)
22 | N#CC[CH2][Sn]([I])([c]1ccccc1)[c]1ccccc1 | 98.1% (active)
23 | CCCCCCCCCCCCN(C)C | 37.9% (inactive)
24 | CCN1CCOC(O)(c2cc(Cl)cc(Cl)c2Cl)C1 (centres undefined) | 14.8% (inactive)
25 | O=P(O)(O)CCc1ccccc1 | 7.7% (inactive)
26 | CCOP(N)(=O)SC (centres undefined) | 23.6% (inactive)
27 | CC1(C)OP(=O)(c2ccccc2)C=C1Br (centres undefined) | -3.7% (inactive)
28 | O=S(=O)(Nc1ccc(-c2ccccc2)cc1)c1ccc([As](=O)(O)O)cc1 | 40% (inactive)
29 | N#CC(CCN1CCC(Nc2ccccc2)(c2nnnn2C2CCCCC2)CC1)(c1ccccc1)c1ccccc1 | -21.6% (inactive)
30 | CN(C)C(=O)O/N=C(\c1ccccc1)C(F)(F)F | 30.6% (inactive)
31 | C1C[N-]CC[N-]1.C1C[N-]CC[N-]1.[Zn] | 99.3% (active)
32 | CCC1CN(CC(=O)c2ccc(Br)cc2)CCO1 (centres undefined) | 25% (inactive)
33 | CCOS(=O)(=O)c1ccc(C)cc1 | -5.2% (inactive)
34 | O=NN1CCCCCCC1C(=O)O (centres undefined) | 19.5% (inactive)
35 | CC1(C)c2ccccc2C(c2ccccc2)(c2ccccc2)[N+]1(C)C | 49% (inactive)
36 | O=C(c1ccccc1)N1CC1 | 0.35% (inactive)
37 | O=[N+]([O-])c1ccc(O)c(C=NCCN=Cc2cc([N+](=O)[O-])ccc2O)c1.[Zn+2] | 23.4% (inactive)
38 | Cc1ccc(S(=O)(=O)N/N=C(\CCN2CCCC2)CC(c2ccccc2)c2c(O)c3ccccc3oc2=O)cc1 (centres undefined) | 17.6% (inactive)
39 | O=C1C(Br)=CC2(C=C1Br)CCN=c1c(O)c3c(c(O)c12)=NC=N3 | -9.4% (inactive)
